Test results: PubChem BioAssay (NCI)
This is part of a sample that, as a whole, favours compounds with a hit. Of some 83,000 tested, about 20% had one in any assay.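 Assay: single dose, 48 h. Readout: percent growth (0 = no net growth; negative = cell death). Active: <10.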 Values without a mark were called inactive. Active and inactive are the calls of the source.

Columns and labels:
Experiment in all cases: NCI-60 one-dose screen, 48 h (100 = growth as untreated, 0 = no growth, -100 = all killed)
Conditions in all cases: 10 µM unless noted
[1] = system: DU-145 prostate
[2] = system: K-562 leukemia
[3] = system: MALME-3M melanoma
[4] = system: MDA-MB-231 breast
[5] = system: RXF 393 renal
[6] = system: SF-268 CNS
[7] = system: SF-295 CNS
[8] = system: SF-539 CNS
[9] = system: UACC-257 melanoma
[10] = system: M14 melanoma

| SMILES | growth [1] | growth [2] | growth [3] | growth [4] | growth [5] | growth [6] | growth [7] | growth [8] | growth [9] | growth [10] |
| --- | --- | --- | --- | --- | --- | --- | --- | --- | --- | --- |
| COc1ccc(-c2nn(-c3ccccc3)cc2/C=C/C(=O)NNC(=O)Nc2ccc(C)cc2)cc1 | 108% | 78.3% | 91.8% | 83.5% | 109% | 102% | 99% | 101% | 95.7% | 94.1% |
| CCOC(=O)c1cc(C(=O)c2cc(OC)c(OC)c(OC)c2)n2ccccc12 | 24.9% | 11.5% | 35.6% | 37.9% | -0.358% (active) | 55.7% | 21.3% | -6.66% (active) | 50.1% | -21.8% (active) |
| O=C1Nc2ccccc2/C1=C\c1c[nH]c2ccc(Br)cc12 | 89.7% | 74.2% | 89.8% | 67% | 25.4% | 62.2% | 109% | 83.1% | 80.1% | 84.5% |
| O=C(CCl)NNc1nccc(Nc2ccc(S(=O)(=O)Nc3ccncc3)cc2)n1 | 32.1% | 17.6% | 32.2% | 46.7% | 48.2% | 37.6% | 67.7% | 5.24% (active) | 52.1% | 45.2% |
| Cc1nc2ccccc2c(/C=C/c2ccccc2)c1C(=O)/C=C/c1ccccc1 | 12.6% | 9.41% (active) | 37.5% | 29.8% | 21.1% | 40.2% | 45.8% | 8.18% (active) | 9.71% (active) | 22.5% |
| CN(Cc1ccccc1)c1nc(Cl)c(C2CC(c3ccccc3)=NN2c2ccccc2)s1 (stereo not given) | 102% | 79.9% | 90.3% | 101% | 101% | 86.6% | 101% | 98.9% | 93% | 96.6% |
| CN(C)S(=O)(=O)Oc1ccc(-c2sc3cc(OS(=O)(=O)N(C)C)ccc3c2C(=O)c2ccc(OCCN3CCCCC3)cc2)cc1 | 63.4% | -8.94% (active) | 17.7% | 77.5% | 26.8% | 42.1% | 48.6% | 52.2% | -17.5% (active) | 2.03% (active) |
| C/C=C(/C)n1cnc2c(Nc3ccccn3)nc(Cl)nc21 | 109% | 95.6% | 106% | 107% | 105% | 99.2% | 104% | 102% | 97.6% | 101% |
| O=C(CCCCCNC(=O)c1cc(=O)c(O)co1)Nc1ccccc1 | 103% | 95.2% | 102% | 101% | 109% | 91.8% | 97.4% | 101% | 93.8% | 96.3% |
| O=C(Cn1nnc2ccccc21)N/N=C/c1c[nH]c2ccccc12 | 81% | 15.2% | 61% | 52% | 66.5% | 57.5% | 44.3% | 51.9% | 65.3% | 19.7% |
| C#CCOc1cccc(-c2ncnc3cc(NC(=O)C=C)ccc23)c1 | 15.6% | 24.2% | 60.5% | 15.8% | 30.8% | 49.6% | 43.2% | 8.33% (active) | 62.5% | 45.6% |
| CCCCNc1nnc2n(Cc3ccccc3)c(=O)c3c4c(sc3n12)CCCC4 | 38.3% | 41.2% | 40.3% | 54.9% | 63.2% | 63.6% | 48.4% | 47.1% | 54.1% | 56.3% |
| Cc1c(CC(=S)N2CCOCC2)nnn1-c1cccc(C(F)(F)F)c1 | 111% | 100% | 104% | 107% | 108% | 97.7% | 109% | 95.1% | 105% | 100% |
| CCC1S/C(=N\N=C(\C)c2cc3cc(Cl)ccc3o2)N(c2ccccc2)C1=O (stereo not given) | 131% | 92.2% | -3.03% (active) | 89.4% | 131% | 108% | 103% | 122% | 154% | 61.5% |
| C#CCNC(=O)[C@]1(C)CCC[C@@]2(C)[C@H]1CC=C1C=C(C(C)C)CC[C@@H]12 | 103% | 121% | 97.5% | 96.3% | 120% | 89.3% | 91.6% | 108% | 110% | 98.6% |
| C=CCN1C(=O)c2cccc3c(N4CCOCC4)ccc(c23)C1=O | 10.3% | 9.78% (active) | -3.28% (active) | 23.9% | -29.9% (active) | -23.9% (active) | 2.87% (active) | 0.495% (active) | -3.63% (active) | 0.387% (active) |
| CC(=O)O[C@H]1C[C@@H]2C(C)(C)C(=O)CC[C@@]2(C)c2ccc(C(C)C)cc21 | 102% | 104% | 109% | 104% | 121% | 95.8% | 100% | 110% | 107% | 104% |
| CSc1nc(C)c([N+](=O)[O-])c(N)n1 | 109% | 91% | 104% | 96.5% | 114% | 105% | 109% | 104% | 84.7% | 91.8% |
| O=S(=O)(NCCCNc1nccc(-c2c(-c3cccc(F)c3)nc3occn23)n1)c1ccc(F)cc1 | 55.9% | 13% | 43.6% | 60.9% | 63.6% | 44.5% | 89.5% | 87% | 43.6% | 35.7% |
| O=S1(=O)C=C(c2ccccc2)C(c2ccccc2)=C1 | 9.89% (active) | 4.11% (active) | -32.6% (active) | 11% | -86.8% (active) | 3.46% (active) | 73.5% | 9.24% (active) | 2.35% (active) | 12.1% |
| CCN(CC)c1ccc(/C=N/NC(=O)Cc2ccc(Nc3ccnc(C(F)(F)F)c3)cc2)c(O)c1 | 18.3% | 23.1% | 15.5% | 43% | 45.8% | 18% | 17.9% | 17.1% | 37.4% | -18.3% (active) |
| O=C(Cc1ccc(/C=C/C(=O)c2ncc[nH]2)cc1)Nc1cc(C(F)(F)F)cc(C(F)(F)F)c1 | 86.2% | 18.9% | 92.1% | 92.6% | 67.8% | 88.2% | 93.7% | 73.7% | 100% | 89.6% |
| C=C(c1ccc(OC)c(/C=C/C(=O)c2ccc3c(c2)OCO3)c1)c1cc(OC)c(OC)c(OC)c1 | 9.67% (active) | 6.89% (active) | 67.2% | 29% | 3.52% (active) | 19.3% | 10.7% | -21.8% (active) | 58.7% | 11.3% |
| CCOC(=O)C(=CNc1cnc(Nc2ccc(N3CCOCC3)cc2)nc1Oc1ccc(OC)cc1)C(=O)OCC | 73% | 49.2% | 39% | 59.7% | 89.2% | 69.7% | 75.9% | 24.7% | 87.4% | 63.7% |
| CNCc1cccc2c1OCCOCCOCCNS(=O)(=O)c1ccc(cc1)-c1cnc(N)c(n1)C(=O)N2 | 21.1% | 9.35% (active) | 29.9% | 30.4% | -11.5% (active) | 35.7% | 70.3% | 7.45% (active) | 61.3% | 26% |
| CN(Cc1cnc2nc(N)nc(N)c2n1)c1ccc(C(=O)NC(CCC(=O)O)C(=O)O)cc1Br (stereo not given) | 25.2% | 31.1% | 98.1% | 60.2% | 58.6% | 34.4% | 27% | 6.95% (active) | 59.4% | 30.9% |
| COC(=O)N1CC(Oc2ccccn2)C2CC1c1ccccc1O2 (stereo not given) | 115% | 114% | 104% | 89.7% | 95.1% | 102% | 104% | 99.4% | 88% | 102% |
